# From PubChem BioAssay
# Calls of active or inactive are those of the source.
# Legend:
# [1] = optical density shifts of acrAB sulA E. coli – strain DRC41, OD650, 48 h, E. coli filamentation inducer project, primary screen (AID 1152); settings: higher = more signal, called active from +8 up or from −8 down;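 note: E. coli MC1000 strain DRC41 lacking acrAB efflux pump and sulA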
# [2] = probe aLefty1 binding on compound microarray – biochemical, small-molecule microarray, 635/667 nm fluorescence, primary screen (AID 1153); settings: higher = more signal;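 note: score merges spot fluorescence with signal-to-noise ratio from the scanned slide images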
# [3] = plasmodial surface anion channel blockers, osmotic lysis – cell-based, P. falciparum Indochina, OD700, 1 h, primary screen (AID 1154); settings: P. falciparum Indochina infected RBC osmotic lysis, higher = more signal, called active from +8 up or from −8 down
# [4] = plasmodial surface anion channel blockers, osmotic lysis – cell-based, P. falciparum Indochina, OD700, 2 h, primary screen (AID 1155);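 note: lysis reports solute entry through the parasite surface anion channel PSAC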; settings: P. falciparum Indochina infected erythrocytes, higher = more signal, called active from +8 up or from −8 down
# [5] = changes in parasitized red cell lysis, either direction – P. falciparum Indochina, OD700, 3 h, PSAC antagonist project, primary screen (AID 1156); settings: P. falciparum-infected erythrocytes, osmotic lysis, higher = more signal, called active from +8 up or from −8 down
# [6] = plasmodial surface anion channel blockers, osmotic lysis – cell-based, P. falciparum Indochina, OD700, 18 h, primary screen (AID 1157); settings: P. falciparum Indochina infected erythrocytes, osmotic lysis OD700, 18 h; higher = more signal, called active from +8 up or from −8 down
# [7] = S6 kinase pathway phospho-S6 level changes – cell-based, A549, cytoblot, luminescence, serum-stimulated, primary screen (AID 1158); settings: 5 h, higher = more signal;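 note: serum-stimulated A549 lung adenocarcinoma cells; signal is phosphorylated S6 detected by cytoblot immunostaining with HRP secondary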
# [8] = target: NADPH oxidase 2 (Homo sapiens) (UniProt P04839); test: compounds shifting NOX2 Amplex Red fluorescence – cell-based, HEK293-NOX2, PMA-stimulated, NOX inhibitor project, primary screen (AID 1159); settings: 45 min, higher = more signal, called active from +8 up or from −8 down; note: test concentration not given here
# [9] = target: NADPH oxidase 4 (Homo sapiens) (UniProt Q9NPH5); test: compounds shifting NOX4 Amplex Red fluorescence – cell-based, HEK293-NOX4, tetracycline-induced, NOX inhibitor project, primary screen (AID 1160); settings: HEK293-NOX4, Amplex Red H2O2 fluorescence, 45 min; higher = more signal, called active from +8 up or from −8 down
# [10] = target: NADPH oxidase 5 (Homo sapiens) (UniProt Q96PH1); test: compounds shifting NOX5 Amplex Red fluorescence – cell-based, HEK293-NOX5, NOX inhibitor project, primary screen (AID 1161); settings: HEK293-NOX5, ionomycin, 45 min, higher = more signal
# Chain of NADPH oxidase 5 (Homo sapiens) (Q96PH1 whole entry, looked up): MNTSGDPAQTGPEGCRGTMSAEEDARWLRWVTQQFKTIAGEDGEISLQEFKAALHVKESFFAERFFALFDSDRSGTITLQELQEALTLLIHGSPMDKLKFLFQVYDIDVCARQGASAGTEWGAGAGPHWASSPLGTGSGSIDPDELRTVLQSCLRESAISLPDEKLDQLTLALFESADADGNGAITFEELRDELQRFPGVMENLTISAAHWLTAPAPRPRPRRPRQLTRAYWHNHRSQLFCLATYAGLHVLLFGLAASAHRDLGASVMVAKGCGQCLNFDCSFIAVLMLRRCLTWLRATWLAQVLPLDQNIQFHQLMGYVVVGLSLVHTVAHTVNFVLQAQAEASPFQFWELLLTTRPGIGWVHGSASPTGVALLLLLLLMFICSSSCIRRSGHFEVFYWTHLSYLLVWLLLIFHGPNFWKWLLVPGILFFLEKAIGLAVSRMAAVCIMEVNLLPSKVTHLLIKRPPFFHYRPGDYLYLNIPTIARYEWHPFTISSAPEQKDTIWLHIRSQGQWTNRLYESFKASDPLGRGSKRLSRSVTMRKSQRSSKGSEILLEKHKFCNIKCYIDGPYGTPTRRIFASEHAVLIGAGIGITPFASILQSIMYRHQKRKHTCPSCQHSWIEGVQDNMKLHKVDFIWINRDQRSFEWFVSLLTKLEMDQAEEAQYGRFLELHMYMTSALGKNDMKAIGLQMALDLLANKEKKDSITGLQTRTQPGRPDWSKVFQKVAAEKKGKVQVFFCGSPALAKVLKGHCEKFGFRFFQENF
# Chain of NADPH oxidase 4 (Homo sapiens) (Q9NPH5 whole entry, looked up): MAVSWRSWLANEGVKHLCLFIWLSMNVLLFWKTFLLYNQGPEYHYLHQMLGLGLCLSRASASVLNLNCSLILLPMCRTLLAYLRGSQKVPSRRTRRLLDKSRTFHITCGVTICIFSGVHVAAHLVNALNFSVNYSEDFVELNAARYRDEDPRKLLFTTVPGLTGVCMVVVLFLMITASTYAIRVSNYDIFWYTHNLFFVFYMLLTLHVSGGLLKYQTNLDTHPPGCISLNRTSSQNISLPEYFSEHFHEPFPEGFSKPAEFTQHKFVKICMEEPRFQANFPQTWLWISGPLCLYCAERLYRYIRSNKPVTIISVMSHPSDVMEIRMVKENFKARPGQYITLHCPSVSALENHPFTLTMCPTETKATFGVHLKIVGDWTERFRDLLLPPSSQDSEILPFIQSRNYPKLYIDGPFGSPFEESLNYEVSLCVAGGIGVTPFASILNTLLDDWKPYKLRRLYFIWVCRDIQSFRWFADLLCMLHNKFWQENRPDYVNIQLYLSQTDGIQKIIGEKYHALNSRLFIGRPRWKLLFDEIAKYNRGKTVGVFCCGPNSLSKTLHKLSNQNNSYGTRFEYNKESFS
# Chain of NADPH oxidase 2 (Homo sapiens) (P04839 whole entry, looked up): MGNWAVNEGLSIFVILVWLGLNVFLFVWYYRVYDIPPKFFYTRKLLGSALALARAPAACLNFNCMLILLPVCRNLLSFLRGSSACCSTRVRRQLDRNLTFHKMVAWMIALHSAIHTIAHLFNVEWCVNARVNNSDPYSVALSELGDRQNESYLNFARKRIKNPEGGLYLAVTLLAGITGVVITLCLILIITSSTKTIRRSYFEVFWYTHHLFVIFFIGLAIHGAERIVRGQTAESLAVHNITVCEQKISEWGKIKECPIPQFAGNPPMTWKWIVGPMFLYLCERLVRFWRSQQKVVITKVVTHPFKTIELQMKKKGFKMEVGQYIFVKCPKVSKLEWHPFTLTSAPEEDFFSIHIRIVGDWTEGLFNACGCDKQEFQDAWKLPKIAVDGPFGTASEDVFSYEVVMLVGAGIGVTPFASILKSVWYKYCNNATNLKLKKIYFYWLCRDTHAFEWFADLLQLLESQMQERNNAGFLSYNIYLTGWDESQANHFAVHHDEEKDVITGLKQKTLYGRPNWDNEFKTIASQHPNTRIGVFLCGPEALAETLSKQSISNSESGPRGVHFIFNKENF
Structure (SMILES),z-score [1],composite z-score [2],z-score [3],z-score [4],z-score [5],z-score [6],z-score [7],z-score [8],z-score [9],z-score [10]
O=C1C=C[C@@H](O)[C@@H]2[C@@H]3C(=O)N(c4ccc(F)cc4F)C(=O)[C@@H]3CC[C@@H]12,0.262 (inactive),-0.0559,0.337 (inactive),-1.44 (inactive),-0.562 (inactive),-1.9 (inactive),1.44,-0.632 (inactive),0.267 (inactive),0.713
CCOC(=O)[C@H](CC(C)C)NC(=O)CCC1CC(OC(=O)NCc2cccc3ccccc23)CC2(CCCC(COC(=O)NCCOC)O2)O1 (stereo not given in full),1.24 (inactive),-0.0559,-0.137 (inactive),0.184 (inactive),-0.283 (inactive),-0.196 (inactive),0.142,1.05 (inactive),0.96 (inactive),-0.464
Cn1c(=O)n2n(c1=O)[C@H]1[C@H](O)[C@@H]3O[C@@H]3C(=O)[C@H]1CC2,0.498 (inactive),-0.0984,-0.259 (inactive),-0.0607 (inactive),-0.596 (inactive),0.18 (inactive),-0.0231,-1.2 (inactive),0.171 (inactive),0.888
CCCNC(=O)OC[C@H]1O[C@H](c2ccccc2)C=C[C@@H]1Oc1ccc(OC)cc1,0.604 (inactive),-0.092,0.906 (inactive),0.141 (inactive),-0.353 (inactive),0.0261 (inactive),0.136,1.35 (inactive),-0.438 (inactive),-1.9
O=c1n(Cc2cc3c(cc2Cl)OCO3)c(=O)n2n1CC[C@@H]1C(=NOCc3ccccc3)[C@H]3O[C@H]3[C@@H](O)[C@@H]12,0.112 (inactive),-0.055,0.99 (inactive),-1.13 (inactive),0.434 (inactive),-2.49 (inactive),1.63,-0.641 (inactive),0.153 (inactive),0.615
CO[C@H]1COC(=O)CC=C[C@H](C)[C@@H](OC)COC(=O)[C@H](C)COC(=O)CC=C[C@@H]1C,0.79 (inactive),-0.146,-0.0428 (inactive),0.202 (inactive),0.523 (inactive),0.13 (inactive),0.333,-0.165 (inactive),0.297 (inactive),-0.12
CCOC(=O)[C@H](Cc1ccccc1)NC(=O)CCC1CC(OC(=O)NCc2cccc3ccccc23)CC2(CCCC(COC(=O)NCc3ccccc3)O2)O1 (stereo not given in full),-1.32 (inactive),0.0935,4.71 (inactive),0.55 (inactive),-0.562 (inactive),-0.2 (inactive),3.91,-1.59 (inactive),-1.2 (inactive),-1.7
CO[C@H]1COC(=O)CC=C[C@H](C)COC(=O)[C@@H](C)NC(=O)CC=C[C@@H]1C,-0.447 (inactive),0.0669,-0.499 (inactive),-1.13 (inactive),0.475 (inactive),-2.08 (inactive),1.27,0.157 (inactive),0.148 (inactive),-0.0359
CC(=O)OC[C@H]1O[C@H](CC=NO[C@H](C)c2cn([C@H](CO)Cc3ccccc3)nn2)C=C[C@@H]1OC(C)=O,-0.176 (inactive),-0.007,0.639 (inactive),0.103 (inactive),0.238 (inactive),0.391 (inactive),-0.871,-0.0815 (inactive),0.835 (inactive),-1.3
C#CCCCON=C1C[C@@H](O)[C@@H](O)[C@@H]2[C@@H]3C(=O)N(Cc4ccccc4)C(=O)[C@@H]3CC[C@@H]12,0.292 (inactive),-0.0479,0.564 (inactive),0.579 (inactive),-0.292 (inactive),0.06 (inactive),-0.507,-0.727 (inactive),0.47 (inactive),0.551
COC(=O)[C@H](C)NC(=O)CCC1CC(OC(=O)NCc2ccc3c(c2)OCO3)CC2(CCCC(COC(=O)NCC3CCCCC3)O2)O1 (stereo not given in full),-0.23 (inactive),-0.0984,0.858 (inactive),-0.53 (inactive),-0.508 (inactive),-0.167 (inactive),0.224,-0.373 (inactive),0.62 (inactive),-0.651
COc1ccc(C#C[C@@H]2C=C[C@H](OC(C)=O)[C@@H](COC(C)=O)O2)cc1,0.381 (inactive),-0.193,1.96 (inactive),0.141 (inactive),-0.544 (inactive),-0.0979 (inactive),-0.394,1.38 (inactive),0.59 (inactive),0.89
COCCNC(=O)OCC1CCCC2(CC(OC(=O)NCc3ccc4c(c3)OCO4)CC(CCC(=O)N[C@@H](C)C(=O)OC)O2)O1 (stereo not given in full),-0.982 (inactive),0.0341,-1.19 (inactive),0.276 (inactive),0.0971 (inactive),0.296 (inactive),-0.472,1.1 (inactive),1.29 (inactive),0.89
O=C1C2=CC[C@H]3C(=O)N(c4cccc(Oc5ccccc5)c4)C(=O)[C@H]3[C@H]2[C@H](O)[C@@H]2O[C@H]12,-0.462 (inactive),-0.103,-0.0001 (inactive),-0.295 (inactive),-0.081 (inactive),0.157 (inactive),-0.194,0.042 (inactive),0.605 (inactive),0.4
COC(=O)CC=C[C@@H](C)[C@@H](C=NO[C@@H]1O[C@H](COC(C)=O)[C@@H](OC(C)=O)[C@H](OC(C)=O)[C@H]1OC(C)=O)NS(=O)(=O)c1ccc(C)cc1,-0.673 (inactive),-0.397,0.683 (inactive),0.54 (inactive),1.1 (inactive),0.294 (inactive),-0.448,0.837 (inactive),0.968 (inactive),0.569
CC(C)=CCCC(C)=CCON=C1C[C@@H](O)[C@@H](O)[C@@H]2[C@@H]3C(=O)N(Cc4ccccc4)C(=O)[C@@H]3CC[C@H]12,-0.169 (inactive),-0.0197,4.49 (inactive),-0.206 (inactive),0.957 (inactive),-0.748 (inactive),-0.352,1.51 (inactive),0.913 (inactive),-2.3
COc1ccc(O[C@H]2C=C[C@@H](c3ccccc3)O[C@@H]2CON=CC[C@@H]2C=C[C@H](OC(C)=O)[C@@H](COC(C)=O)O2)cc1,-0.259 (inactive),-0.0054,8.95 (active),1.95 (inactive),1.07 (inactive),0.662 (inactive),-0.981,-0.279 (inactive),-2.22 (inactive),-1.01
O=C1OCCC=C1C(O)CCc1ccccc1 (stereo not given),-0.27 (inactive),-0.057,0.512 (inactive),-0.57 (inactive),-0.177 (inactive),-0.193 (inactive),-0.136,-0.428 (inactive),0.0181 (inactive),0.111
COC(=O)[C@@H]1CC[C@H](C)[C@@H](c2ccc(C)cc2)N1C(=O)c1ccc(C=NO[C@H](C)c2cn([C@H](CO)Cc3ccccc3)nn2)cc1,-0.25 (inactive),0.342,18.8 (active),2.92 (inactive),1.91 (inactive),1.25 (inactive),-0.0872,-0.0504 (inactive),-0.591 (inactive),-1.71
COC(=O)CC=C[C@@H](C)[C@@H](C=NO[C@@H](C)c1cn([C@H](CO)Cc2ccccc2)nn1)NS(=O)(=O)c1ccc(C)cc1,0.264 (inactive),0.196,0.507 (inactive),-1.66 (inactive),-0.598 (inactive),-1.93 (inactive),1.85,-0.575 (inactive),0.328 (inactive),0.17
CCc1cc2c(nc1CC)CCN(CCC(C)=NOC[C@H]1O[C@H](c3ccccc3)C=C[C@@H]1Oc1ccc(OC)cc1)C2,-0.563 (inactive),-0.0003,6.37 (inactive),-0.735 (inactive),2.37 (inactive),-1.62 (inactive),1.18,-1.83 (inactive),-0.845 (inactive),-2.68
O=C1C[C@@H](O)[C@@H](O)[C@@H]2[C@@H]3C(=O)N(C[C@@H]4CCCO4)C(=O)[C@@H]3CC[C@H]12,0.555 (inactive),-0.0969,0.651 (inactive),0.461 (inactive),-0.406 (inactive),0.376 (inactive),-0.0289,-0.453 (inactive),-0.111 (inactive),-0.0473
COc1cccc([C@H]2Oc3ccc(OC)cc3C(=NOC[C@@H](O)COCc3ccco3)[C@@H]2O)c1,-0.964 (inactive),-0.43,0.55 (inactive),-2.05 (inactive),0.135 (inactive),-2.01 (inactive),1.04,-0.262 (inactive),0.378 (inactive),-0.104
CCOC(=O)CCN1C(=O)[C@H]2[C@H]3[C@H](O)[C@H](O)CC(=NNC(=O)OCc4ccccc4)[C@@H]3CC[C@H]2C1=O,0.809 (inactive),-0.147,0.0026 (inactive),-0.37 (inactive),-0.371 (inactive),-0.0393 (inactive),0.33,-4.57 (inactive),0.0939 (inactive),0.181
CCOC(=O)[C@H](CC(C)C)NC(=O)CCC1CC(OC(=O)NCc2ccc3c(c2)OCO3)CC2(CCCC(COC(=O)NCCCN3CCCC3=O)O2)O1 (stereo not given in full),0.015 (inactive),0.0004,1.08 (inactive),0.448 (inactive),-0.447 (inactive),0.003 (inactive),0.375,0.242 (inactive),0.187 (inactive),0.32
CC(CCN1CCCCc2nc(C)c(C)cc21)=NOC[C@@H](C)[C@H](OCc1ccccc1)C(C)C,-0.605 (inactive),-0.502,-0.0226 (inactive),-1.71 (inactive),0.167 (inactive),-1.99 (inactive),1.08,-1.86 (inactive),-0.629 (inactive),-3.18
